According to PubChem BioAssay (NCATS):
Results filed as inconclusive are left out. Where a call stands in place of a potency, no number is given. Unmarked numbers belong to inactive results. Active and inactive are the calls of the source. Calls come from the whole dose curve; as a rule, active = well fitted curve in the direction sought with a large enough effect; inconclusive = small, poorly fitted or top-dose-only effect, or another doubt; inactive = no such curve, though single readings can be large; an effect the other way counts as inactive or inconclusive. Where a SMILES comes first, the peptide text is derived from it. [ ]: non-standard residue; d: D form. pGlu = O=C1CC[C@@H](C(=O)O)N1; Thz = O=C(O)[C@@H]1CSCN1

Experiments:
[1] = system: Zika virus NS2B-NS3 protease; experiment: Primary screen GU AMC qHTS for Zika virus inhibitors (AID 1347154); note: nearly all actives have a fitted effect of over 70% in size
In short: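 Unlinked Zika NS2B hydrophilic domain–NS3 protease complex at 25 nM in 10 mM Tris-HCl pH 8.0, 0.01% Tween 20, with an AMC peptide substrate. Fluorescence change (340/450 nm) over 15 min at room temperature, normalized to controls, fitted to 4-parameter Hill.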

[2] = target: Lysine-specific demethylase 5B (Homo sapiens) (UniProt Q9UGL1); experiment: Optimization screen for KDM5B Histone Demethylases FDH coupled qHTS against the LOPAC library (AID 1347166)
Sequence of Lysine-specific demethylase 5B (Homo sapiens) (Q9UGL1 whole entry, looked up): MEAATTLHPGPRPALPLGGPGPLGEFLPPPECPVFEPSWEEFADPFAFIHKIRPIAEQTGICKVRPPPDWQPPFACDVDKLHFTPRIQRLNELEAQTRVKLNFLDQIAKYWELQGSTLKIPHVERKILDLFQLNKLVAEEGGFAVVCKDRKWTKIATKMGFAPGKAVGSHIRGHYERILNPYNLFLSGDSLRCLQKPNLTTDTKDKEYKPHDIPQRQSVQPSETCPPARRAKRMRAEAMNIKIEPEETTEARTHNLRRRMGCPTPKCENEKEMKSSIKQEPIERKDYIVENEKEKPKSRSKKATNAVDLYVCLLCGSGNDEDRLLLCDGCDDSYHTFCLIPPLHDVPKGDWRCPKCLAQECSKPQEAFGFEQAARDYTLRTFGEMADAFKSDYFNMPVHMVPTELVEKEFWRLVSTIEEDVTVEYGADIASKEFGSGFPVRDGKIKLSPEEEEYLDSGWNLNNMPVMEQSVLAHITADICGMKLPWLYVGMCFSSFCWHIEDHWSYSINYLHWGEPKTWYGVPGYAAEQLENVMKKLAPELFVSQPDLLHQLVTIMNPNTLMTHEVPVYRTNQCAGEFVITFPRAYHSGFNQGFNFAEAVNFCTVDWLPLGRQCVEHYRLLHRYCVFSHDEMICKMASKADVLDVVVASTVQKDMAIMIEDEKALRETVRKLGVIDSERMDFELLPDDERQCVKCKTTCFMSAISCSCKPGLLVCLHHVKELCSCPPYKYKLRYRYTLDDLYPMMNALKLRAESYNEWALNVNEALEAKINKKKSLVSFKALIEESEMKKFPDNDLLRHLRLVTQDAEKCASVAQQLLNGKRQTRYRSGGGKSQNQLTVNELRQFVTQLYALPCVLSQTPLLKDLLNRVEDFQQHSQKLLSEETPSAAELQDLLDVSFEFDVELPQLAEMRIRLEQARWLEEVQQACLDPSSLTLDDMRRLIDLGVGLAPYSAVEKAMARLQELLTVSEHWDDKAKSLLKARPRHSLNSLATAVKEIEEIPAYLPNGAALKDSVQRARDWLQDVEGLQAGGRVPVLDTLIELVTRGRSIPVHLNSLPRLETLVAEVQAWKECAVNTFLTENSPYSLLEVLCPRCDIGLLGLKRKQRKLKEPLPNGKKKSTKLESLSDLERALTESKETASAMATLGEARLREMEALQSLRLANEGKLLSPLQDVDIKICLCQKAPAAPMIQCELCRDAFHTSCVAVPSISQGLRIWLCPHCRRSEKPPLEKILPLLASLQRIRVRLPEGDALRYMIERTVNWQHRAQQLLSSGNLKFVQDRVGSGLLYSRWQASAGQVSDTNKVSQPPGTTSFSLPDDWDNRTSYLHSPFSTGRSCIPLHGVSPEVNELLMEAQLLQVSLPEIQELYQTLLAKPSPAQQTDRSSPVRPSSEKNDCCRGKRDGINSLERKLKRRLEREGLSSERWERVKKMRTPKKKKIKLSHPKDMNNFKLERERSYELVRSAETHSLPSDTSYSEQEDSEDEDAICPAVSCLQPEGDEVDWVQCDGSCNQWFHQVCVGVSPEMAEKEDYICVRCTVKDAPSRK
In short: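 KDM5BDeltaAP (200nM final) in 50mM HEPES pH 7.5, 0.01% Tween-20 was preincubated with compound for 10 min at room temperature. A substrate mix of 12.5uM H3K4Me3, 25uM a-ketoglutarate, ascorbate, Fe2+, NAD+ and formaldehyde dehydrogenase was then added. NADH fluorescence (340/450 nm) was read initially and after 30 min.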

[3] = system: Zika virus NS2B-NS3 protease (unlinked complex); experiment: Primary screen GU Rhodamine qHTS for Zika virus inhibitors: Unlinked NS2B-NS3 protease assay (AID 1347159); note: nearly all actives have a fitted effect of over 60% in size; note: potency is the fitted concentration of half-maximal effect
In short: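 Enzyme 25 nM in Tris-HCl pH 8.0 + 0.01% Tween 20; compounds up to 114 microM, 15 min RT dark; + Rhod110 substrate 1.5 microM; read t0 and 15 min; delta fluorescence → % inhibition → 4-parameter Hill fit.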

[4] = system: Zika virus NS2B-NS3 protease (linked construct); experiment: Primary screen NINDS Rhodamine qHTS for Zika virus inhibitors (AID 1347160); note: nearly all actives have a fitted effect of over 55% in size; note: potency is the fitted concentration of half-maximal effect
In short: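 Enzyme (25 nM, linked NS2B-NS3) was preincubated 15 min with compound in 10 mM Tris-HCl pH 8.0, 0.01% Tween 20. Rhodamine110 substrate (1.5 microM) was then added and fluorescence read at start and after 15 min.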

[5] = OV-KATE Cancer Cell Toxicity qHTS against the NCATS CANVASS Library (AID 1347345)
In short: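 Per well, 1000 cells; exposure 72 h with compound at 11 final concentrations; readout CellTiter-Glo luminescence.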

[6] = ZIKV-mCherry secondary qHTS for Zika virus inhibitors (AID 1347158); note: top concentration of the series differs between compounds
In short: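 Read-out is percent infection: mCherry-positive Vero cells (nuclear-proximal intensity >450 RFU, 3 SD above negative controls) counted by high-content imaging of Hoechst-stained, PFA-fixed wells after 48-72 h with ZIKV-mCherry at MOI 1 and compound.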

[7] = system: Zika virus NS2B-NS3 protease (linked); experiment: 384 well plate NINDS AMC confirmatory qHTS for Zika virus inhibitors (AID 1347163); conditions: Recombinant NS2B-NS3 protease, Ac-VKTGKR-AMC fluorescence; note: potency is the fitted concentration of half-maximal effect; nearly all actives have a fitted effect of over 50% in size
In short: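 Enzyme (5, 30 or 60 nM final) first met test compounds for ~15 min. The AMC-tagged peptide Ac-VKTGKR-AMC followed at 30 microM. Fluorescence was then recorded at 25 min and scaled against no-enzyme and no-inhibitor wells.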

[8] = system: Zika virus NS2B-NS3 protease (linked construct); experiment: 384 well plate NINDS Rhodamine confirmatory qHTS for Zika virus inhibitors (AID 1347164); note: potency is the fitted concentration of half-maximal effect; nearly all actives have a fitted effect of over 65% in size
In short: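 Cleavage of Ac-LKRR-Rhodamine 110 (10 microM final) by linked protease (final 5, 30 or 60 nM) was followed as fluorescence at 485/538 nm after 25 min, room temperature, dark. Compounds preincubated ~15 min.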

CSc1ccccc1N1CCN(CCCCCC(=O)NC2CCCc3ccccc32)CC1 (centres undefined)
Potency [1]: inactive
outcome [2]: inactive

C/C(=N\O)c1ccc(OCC(=O)N2CCCCC2)cc1
Potency [1]: inactive
Potency [3]: inactive
Potency [4]: inactive

CC(C(=O)O)c1ccc2c(c1)[nH]c1ccc(Cl)cc12 (centres undefined)
Potency [1]: inactive
Potency [3]: 35.5 µM (active)

CN1CC(=O)N/C1=N/C(=O)Nc1cccc(Cl)c1
Potency [1]: inactive
outcome [2]: inactive

CN1[C@@H]2CC[C@H]1CC(OC(c1ccccc1)c1ccccc1)C2 (some centres undefined)
Potency [3]: inactive
Potency [4]: inactive

CNc1ncnc2c1ncn2[C@@H]1O[C@H](CO)[C@@H](O)[C@H]1O
Potency [1]: inactive
outcome [2]: inactive

O=C(O)c1cc([N+](=O)[O-])ccc1NCCCc1ccccc1
Potency [1]: inactive
outcome [2]: inactive

O=S(=O)(c1cccc2c(I)cccc12)N1CCCNCC1
Potency [1]: inactive
outcome [2]: inactive

CCCOC(=O)c1ccc(O)cc1
Potency [1]: inactive

CC1(C)[C@@H](O)CC[C@]2(C)[C@H]3C(=O)C=C4[C@@H]5C[C@@](C)(C(=O)O)CC[C@]5(C)CC[C@@]4(C)[C@]3(C)CC[C@@H]12
Potency [3]: 17.8 µM (active)
Potency [4]: 14.1 µM (active)

Ic1ccc(N2CCN(Cc3c[nH]c4ncccc34)CC2)cc1
Potency [1]: inactive
outcome [2]: inactive

COc1cc(/C=C/C(=O)N2CCN(CC(=O)N3CCCC3)CC2)cc(OC)c1OC
Potency [3]: inactive
Potency [4]: inactive

CC(=O)c1ccc(OCC(=O)N2CCCCC2)cc1
Potency [1]: inactive
Potency [3]: inactive
Potency [4]: inactive

CC1(C)S[C@@H]2[C@H](NC(=O)[C@H](N)c3ccc(O)cc3)C(=O)N2[C@H]1C(=O)O
Potency [3]: inactive
Potency [4]: inactive

COc1cc(CNC(=O)CCCC/C=C/C(C)C)ccc1O
Potency [1]: inactive
Potency [3]: inactive
Potency [4]: inactive

O=C1CC[C@@H](C(=O)N2CSC[C@H]2C(=O)O)N1 ([pGlu]-[Thz]-OH)
Potency [3]: inactive
Potency [4]: inactive

Cc1onc(-c2c(F)cccc2Cl)c1C(=O)N[C@@H]1C(=O)N2[C@@H]1SC(C)(C)[C@@H]2C(=O)O
Potency [3]: inactive
Potency [4]: inactive

CC(C)NCC(O)COc1cccc2ccccc12 (centres undefined)
Potency [1]: inactive
outcome [2]: inactive

CN1CCC[C@H]1c1cccnc1
Potency [1]: inactive
outcome [2]: inactive

COC(=O)[C@H]1[C@H]2C[C@@H]3c4[nH]c5cc(OC)ccc5c4CCN3C[C@H]2C[C@@H](OC(=O)/C=C/c2cc(OC)c(OC)c(OC)c2)[C@@H]1OC
Potency [3]: inactive
Potency [4]: inactive

CC1(C)C[C@@H]1C(=O)N/C(=C\CCCCSC[C@H](N)C(=O)O)C(=O)O
Potency [1]: inactive

CC(C)(C)c1nnc(NS(=O)(=O)c2ccc(N)cc2)s1
Potency [1]: inactive

C[C@H](O)[C@H](O)[C@H]1CNc2nc(N)[nH]c(=O)c2N1
Potency [3]: inactive
Potency [4]: inactive

O=C(O)[C@@H]1C[C@@H](C(=O)O)N1
Potency [1]: inactive
outcome [2]: inactive

O=C(O)c1cc(O)c(O)c(O)c1
Potency [1]: inactive
Potency [4]: 49.3 µM (active)
outcome [5]: inactive

O=[N+]([O-])c1ccc(CNc2nc(NCc3cccc(C(F)(F)F)c3)nc3nc[nH]c23)cc1
Potency [3]: inactive
Potency [4]: inactive

Cc1nc2sccn2c(=O)c1CCN1CCC(=C(c2ccccc2)c2ccc(F)cc2)CC1
Potency [1]: inactive
outcome [2]: inactive

CN(C)[C@@H]1C(=O)C(C(=O)NCN2CCCC2)=C(O)[C@@]2(O)C(=O)C3=C(O)c4c(O)cccc4[C@@](C)(O)C3C[C@@H]12 (some centres undefined)
Potency [1]: inactive
outcome [6]: inactive
Potency [7]: 0.891 µM (active)
Potency [8]: 44.7 µM (active)

CCCCCC(O)c1cccc(OCc2ccc3ccccc3n2)c1 (centres undefined)
activity change, negative = inhibition [1]: 14.2% [at 6.83 µM]
outcome [2]: inactive

CCCCCCCCCCCCCCCC(=O)OC(CC(=O)O)C[N+](C)(C)C (centres undefined)
Potency [1]: inactive
outcome [2]: inactive

Cc1ccc2c(n1)Oc1ccc(C(C)C(=O)OCC(=O)N(C)C)cc1C2 (centres undefined)
Potency [1]: inactive
Potency [3]: inactive
Potency [4]: inactive

O=C(O)Cc1cccc(-c2cc(CCCCCCc3ccc(O[C@H]4O[C@H](CO)[C@@H](O)[C@H](O)[C@@H]4O)c(-c4cccc(CC(=O)O)c4)c3)ccc2O[C@H]2O[C@H](CO)[C@@H](O)[C@H](O)[C@@H]2O)c1
activity change, negative = inhibition [1]: 1.91% [at 0.59 µM]
activity change, negative = inhibition [3]: 17.6% [at 1.28 µM]
activity change, negative = inhibition [4]: 11.1% [at 0.684 µM]
